# Activity calls are given as the source filed them.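 Rule for the calls: active = ATP luminescence loss from cell killing, with fitted half-maximal dose at or below the top valid tested dose; inconclusive = flat curve with partial loss of 30 to 70%, or poor fit; inactive = the rest.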
# Assay: HEK293T cell cytotoxicity, dose response, cytotoxicity control, CellTiter-Glo luminescence, dry powder, set 5 (AID 743147)
# Conditions: HEK293T viability, CellTiter-Glo ATP luminescence, 72 h; series mostly up to 26 µM; activity change, negative = cytotoxicity: at the top concentration
row,Structure (SMILES),"activity change, negative = cytotoxicity"
1,C[C@@H]1CC(=O)NN=C1c1ccc(C2CCCCC2)cc1,-17.5% (inactive)
2,COc1cc2c(cc1OC)-c1cc(=Nc3c(C)cc(C)cc3C)n(C)c(=O)n1CC2,-10.5% (inactive)
3,C[C@@H]1CC(=O)NN=C1c1ccc(N2CCOCC2)c(F)c1,36.7% (inactive)
4,CC(=O)Nc1ccc(C2=NNC(=O)C[C@H]2C)cc1[N+](=O)[O-],29.3% (inactive)
5,CCN1N=C(c2ccc(N(CC)CC)cc2)[C@H](C)CC1=O,-13.9% (inactive)
6,C[C@@H]1CC(=O)NN=C1c1ccc(N2CCOCC2)cc1,-11.2% (inactive)
7,C[C@@H]1CC(=O)NN=C1c1ccc(-c2cncnc2)cc1,20.9% (inactive)
8,C[C@@H]1CC(=O)NN=C1c1ccc(F)c(F)c1,22.2% (inactive)
9,O=C1CN2Cc3c(ccc(Cl)c3Cl)N=C2N1,-0.788% (inactive)
10,Cn1c(NC(=O)c2ccccc2)nc2ccccc21,-26.1% (inactive)
11,CCN(CC)c1ccc(C2=NNC(=O)CC2C)cc1[N+](=O)[O-] (stereo not drawn),-11.4% [at 12 µM] (inactive)
12,C[C@H]1CC(=O)NN=C1c1ccc(N2CCOCC2)c(F)c1,0.453% (inactive)
13,C[C@@H]1CC(=O)NN=C1c1ccc(Cl)cc1,-16.6% (inactive)
